Source: the supplement of paper PMC13172266
Where a name gives a salt, the structure may show the parent alone.

system: U2932 TK216-resistant clone 2; test: cell proliferation relative to vehicle (% of vehicle); higher = less growth inhibition; conditions: 500 nM; 72 h
Procedure, shortened: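 Growth medium with 10% FBS at 37°C and 5% CO2 was used to culture U2932, an ABC-DLBCL line, in parental form and as two clones rendered resistant to an ETS-targeting agent by repeated exposure over almost a year. These cells received compounds from a 348-member targeted inhibitor library at 500 nM or 50 nM for 72 h, followed by 4 h of MTT, a 25% SDS stop and an absorbance read on a Cytation 3. The percentage of proliferating cells is reported relative to DMSO vehicle.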

Going from CCCCCOC(=O)Nc1nc(=O)n([C@@H]2O[C@H](C)[C@@H](O)[C@H]2O)cc1F [Capecitabine] to CC(C)CCN1c2nc(Nc3cc(F)c(O)c(F)c3)ncc2N(C)C(=O)C1C (stereo not drawn), the cell proliferation falls from 105 to 99.9.

First: C[C@H](Nc1ncnc2nc[nH]c12)c1cc2cccc(Cl)c2c(=O)n1-c1ccccc1
Second: Cc1ccc(C(=O)N(CCCN)[C@@H](c2nc3cc(Cl)ccc3c(=O)n2Cc2ccccc2)C(C)C)cc1
The cell proliferation of the first is higher: 92.2 for the first, 10.8 for the second.

First: Cc1cc(Nc2cc(N3CCN(C)CC3)nc(/C=C/c3ccccc3)n2)n[nH]1 [ENMD-2076 L-(+)-Tartaric acid]
Second: Cn1cc(CNCC2CCN(c3ncc(C(=O)NO)cn3)CC2)c2ccccc21
The cell proliferation of the first is higher: 61.9 for the first, 5.78 for the second.

First: NCC(=O)Nc1ccc(-n2nc(C(F)(F)F)cc2-c2ccc3c(ccc4ccccc43)c2)cc1
Second: COc1ccc(S(=O)(=O)N(CCO)c2ccccc2CN(C)C/C=C/c2ccc(Cl)cc2)cc1 [KN-93 Phosphate]
The cell proliferation of the first is lower: 84.6 for the first, 90.8 for the second.

First: CC[C@@]1(O)C(=O)OCc2c1cc1n(c2=O)Cc2cc3c(CN(C)C)c(O)ccc3nc2-1 [Topotecan HCl]
Second: CC[C@@H]1C(=O)N(C)c2cnc(Nc3ccc(C(=O)NC4CCN(C)CC4)cc3OC)nc2N1C1CCCC1
The cell proliferation of the first is lower: 5 for the first, 21 for the second.

CC(C)(C)c1nc(-c2cccc(NS(=O)(=O)c3c(F)cccc3F)c2F)c(-c2ccnc(N)n2)s1 and CN(CCOc1ccc(CC2SC(=O)NC2=O)cc1)c1ccccn1 (stereo not drawn) [Rosiglitazone] are the same in cell proliferation: 101 for the first, 101 for the second.

CN1C(=O)C(Cc2c[nH]c3ccccc23)NC1=S (stereo not drawn) [Necrostatin-1] gave a cell proliferation of 93.1.
